Experimental findings from ChEMBL document CHEMBL2218924, “A broad activity screen in support of a chemogenomic map for kinase signalling research and drug discovery” (Biochem J, 2013) are described below.

Assay [1] addresses Mitogen-activated protein kinase 10 (Homo sapiens) (UniProt P53779). Particulars: at 10 µM.
Assay [2] deals with Vascular endothelial growth factor receptor 2 (Homo sapiens) (UniProt P35968). Particulars: at 1 µM.
For assay [3] the target is unchanged. Particulars: at 10 µM.
The target of assay [4] is LIM domain kinase 1 (Homo sapiens) (UniProt P53667). Particulars: at 1 µM.
Sequence of LIM domain kinase 1 (Homo sapiens) (P53667 whole entry, looked up, the tested form may be a part): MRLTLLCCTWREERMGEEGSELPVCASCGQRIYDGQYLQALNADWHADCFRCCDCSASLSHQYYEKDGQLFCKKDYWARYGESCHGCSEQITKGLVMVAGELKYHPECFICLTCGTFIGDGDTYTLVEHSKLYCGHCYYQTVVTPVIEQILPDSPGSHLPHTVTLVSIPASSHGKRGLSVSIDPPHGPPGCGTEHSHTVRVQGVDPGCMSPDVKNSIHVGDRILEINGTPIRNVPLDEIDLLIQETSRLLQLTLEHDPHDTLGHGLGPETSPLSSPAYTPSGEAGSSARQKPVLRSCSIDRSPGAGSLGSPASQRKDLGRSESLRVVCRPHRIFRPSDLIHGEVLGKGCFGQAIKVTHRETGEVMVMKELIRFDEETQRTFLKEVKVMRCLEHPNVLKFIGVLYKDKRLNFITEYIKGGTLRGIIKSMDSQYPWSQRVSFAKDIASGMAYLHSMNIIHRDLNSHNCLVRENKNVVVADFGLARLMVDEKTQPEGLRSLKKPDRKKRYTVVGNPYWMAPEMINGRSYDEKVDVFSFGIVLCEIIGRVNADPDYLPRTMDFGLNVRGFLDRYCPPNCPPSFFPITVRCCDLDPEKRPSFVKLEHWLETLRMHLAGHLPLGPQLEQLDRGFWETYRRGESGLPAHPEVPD
For assay [5] the target is unchanged. Particulars: at 10 µM.
The target in assay [6] is T1, Serine/threonine-protein kinase STK11 (Homo sapiens) (UniProt Q15831).
T1 sequence (whole entry): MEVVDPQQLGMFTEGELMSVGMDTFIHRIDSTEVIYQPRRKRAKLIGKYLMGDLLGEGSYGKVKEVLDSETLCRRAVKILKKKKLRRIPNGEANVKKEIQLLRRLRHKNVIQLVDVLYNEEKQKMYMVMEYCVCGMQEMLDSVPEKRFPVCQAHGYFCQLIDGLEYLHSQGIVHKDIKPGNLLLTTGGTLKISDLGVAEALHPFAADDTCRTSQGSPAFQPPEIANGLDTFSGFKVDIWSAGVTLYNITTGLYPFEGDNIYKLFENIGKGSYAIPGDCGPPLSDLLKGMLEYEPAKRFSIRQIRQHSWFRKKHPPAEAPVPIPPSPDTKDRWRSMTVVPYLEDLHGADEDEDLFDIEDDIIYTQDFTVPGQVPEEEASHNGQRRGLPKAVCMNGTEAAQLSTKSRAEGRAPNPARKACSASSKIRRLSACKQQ
Particulars: at 1 µM.

Assay [7] concerns the target T1, Serine/threonine-protein kinase STK11 (Homo sapiens). Particulars: at 10 µM.
Assay [8] concerns the target Serine/threonine-protein kinase 10 (Homo sapiens) (UniProt O94804). Particulars: at 1 µM.
Assay [9] shares this target. Particulars: at 10 µM.
The target in assay [10] is Tyrosine-protein kinase Lck (Homo sapiens) (UniProt P06239). Particulars: at 1 µM.
Assay [11] shares this target. Particulars: at 10 µM.
For assay [12] the target is unchanged. Particulars: at 1 µM. This is another data set of the same source.
The target is the same in assay [13]. Particulars: at 10 µM. The source holds these as a separate data set.
The target in assay [14] is Tyrosine-protein kinase Lyn (Homo sapiens) (UniProt P07948). Particulars: at 1 µM.
The target is the same in assay [15]. Particulars: at 10 µM.
The target in assay [16] is Mitogen-activated protein kinase 3 (Homo sapiens) (UniProt P27361). Particulars: at 1 µM.
Sequence of Mitogen-activated protein kinase 3 (Homo sapiens) (P27361 whole entry): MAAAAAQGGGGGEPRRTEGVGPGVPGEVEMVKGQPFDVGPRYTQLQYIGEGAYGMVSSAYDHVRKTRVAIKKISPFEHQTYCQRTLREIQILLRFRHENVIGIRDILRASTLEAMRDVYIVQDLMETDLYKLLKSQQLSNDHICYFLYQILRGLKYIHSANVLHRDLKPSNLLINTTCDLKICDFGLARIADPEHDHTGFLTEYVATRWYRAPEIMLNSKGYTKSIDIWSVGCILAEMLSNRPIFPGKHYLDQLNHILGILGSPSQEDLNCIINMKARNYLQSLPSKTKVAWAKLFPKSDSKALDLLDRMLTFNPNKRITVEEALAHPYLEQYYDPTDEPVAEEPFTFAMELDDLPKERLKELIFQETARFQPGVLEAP
Assay [17] shares this target. Particulars: at 10 µM.
Assay [18] has as its target Mitogen-activated protein kinase 1 (Homo sapiens) (UniProt P28482). Particulars: at 1 µM.
Assay [19] shares this target. Particulars: at 10 µM.
In assay [20] the target is MAP kinase-activated protein kinase 2 (Homo sapiens) (UniProt P49137). Particulars: at 1 µM.
Sequence of MAP kinase-activated protein kinase 2 (Homo sapiens) (P49137 whole entry, looked up): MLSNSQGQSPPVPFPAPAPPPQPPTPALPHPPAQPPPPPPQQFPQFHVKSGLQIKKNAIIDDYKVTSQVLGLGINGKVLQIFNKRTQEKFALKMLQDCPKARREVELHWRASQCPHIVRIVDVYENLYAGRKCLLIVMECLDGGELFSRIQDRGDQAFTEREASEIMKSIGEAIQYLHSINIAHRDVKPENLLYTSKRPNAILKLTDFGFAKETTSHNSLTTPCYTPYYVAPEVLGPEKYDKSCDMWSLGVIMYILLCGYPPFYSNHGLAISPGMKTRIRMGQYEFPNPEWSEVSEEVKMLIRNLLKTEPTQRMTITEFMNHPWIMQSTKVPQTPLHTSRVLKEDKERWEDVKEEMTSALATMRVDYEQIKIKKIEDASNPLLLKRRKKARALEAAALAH

Sequence of Mitogen-activated protein kinase 10 (Homo sapiens) (P53779 whole entry): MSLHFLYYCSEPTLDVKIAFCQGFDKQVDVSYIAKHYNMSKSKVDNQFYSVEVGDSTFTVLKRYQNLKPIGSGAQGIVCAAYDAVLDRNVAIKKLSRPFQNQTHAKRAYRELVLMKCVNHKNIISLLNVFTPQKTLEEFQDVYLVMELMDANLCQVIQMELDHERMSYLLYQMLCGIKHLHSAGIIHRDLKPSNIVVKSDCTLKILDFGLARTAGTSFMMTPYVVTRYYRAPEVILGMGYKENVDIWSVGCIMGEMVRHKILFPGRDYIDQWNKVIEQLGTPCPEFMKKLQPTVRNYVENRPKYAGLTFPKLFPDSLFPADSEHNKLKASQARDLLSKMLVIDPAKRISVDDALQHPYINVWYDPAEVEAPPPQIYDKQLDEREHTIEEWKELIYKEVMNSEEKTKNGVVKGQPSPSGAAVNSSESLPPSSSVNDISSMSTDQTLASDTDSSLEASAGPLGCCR
Sequence of Mitogen-activated protein kinase 1 (Homo sapiens) (P28482 whole entry): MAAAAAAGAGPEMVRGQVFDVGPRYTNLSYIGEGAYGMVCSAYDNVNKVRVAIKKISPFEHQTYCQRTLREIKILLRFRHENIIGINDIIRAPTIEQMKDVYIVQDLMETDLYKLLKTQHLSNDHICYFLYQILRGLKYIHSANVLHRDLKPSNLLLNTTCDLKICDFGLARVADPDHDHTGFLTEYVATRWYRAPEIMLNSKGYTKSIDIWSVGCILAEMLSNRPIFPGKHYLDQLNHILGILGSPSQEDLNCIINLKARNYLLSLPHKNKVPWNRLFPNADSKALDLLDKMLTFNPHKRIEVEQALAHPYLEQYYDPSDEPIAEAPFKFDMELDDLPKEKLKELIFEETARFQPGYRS
Sequence of Vascular endothelial growth factor receptor 2 (Homo sapiens) (P35968 whole entry): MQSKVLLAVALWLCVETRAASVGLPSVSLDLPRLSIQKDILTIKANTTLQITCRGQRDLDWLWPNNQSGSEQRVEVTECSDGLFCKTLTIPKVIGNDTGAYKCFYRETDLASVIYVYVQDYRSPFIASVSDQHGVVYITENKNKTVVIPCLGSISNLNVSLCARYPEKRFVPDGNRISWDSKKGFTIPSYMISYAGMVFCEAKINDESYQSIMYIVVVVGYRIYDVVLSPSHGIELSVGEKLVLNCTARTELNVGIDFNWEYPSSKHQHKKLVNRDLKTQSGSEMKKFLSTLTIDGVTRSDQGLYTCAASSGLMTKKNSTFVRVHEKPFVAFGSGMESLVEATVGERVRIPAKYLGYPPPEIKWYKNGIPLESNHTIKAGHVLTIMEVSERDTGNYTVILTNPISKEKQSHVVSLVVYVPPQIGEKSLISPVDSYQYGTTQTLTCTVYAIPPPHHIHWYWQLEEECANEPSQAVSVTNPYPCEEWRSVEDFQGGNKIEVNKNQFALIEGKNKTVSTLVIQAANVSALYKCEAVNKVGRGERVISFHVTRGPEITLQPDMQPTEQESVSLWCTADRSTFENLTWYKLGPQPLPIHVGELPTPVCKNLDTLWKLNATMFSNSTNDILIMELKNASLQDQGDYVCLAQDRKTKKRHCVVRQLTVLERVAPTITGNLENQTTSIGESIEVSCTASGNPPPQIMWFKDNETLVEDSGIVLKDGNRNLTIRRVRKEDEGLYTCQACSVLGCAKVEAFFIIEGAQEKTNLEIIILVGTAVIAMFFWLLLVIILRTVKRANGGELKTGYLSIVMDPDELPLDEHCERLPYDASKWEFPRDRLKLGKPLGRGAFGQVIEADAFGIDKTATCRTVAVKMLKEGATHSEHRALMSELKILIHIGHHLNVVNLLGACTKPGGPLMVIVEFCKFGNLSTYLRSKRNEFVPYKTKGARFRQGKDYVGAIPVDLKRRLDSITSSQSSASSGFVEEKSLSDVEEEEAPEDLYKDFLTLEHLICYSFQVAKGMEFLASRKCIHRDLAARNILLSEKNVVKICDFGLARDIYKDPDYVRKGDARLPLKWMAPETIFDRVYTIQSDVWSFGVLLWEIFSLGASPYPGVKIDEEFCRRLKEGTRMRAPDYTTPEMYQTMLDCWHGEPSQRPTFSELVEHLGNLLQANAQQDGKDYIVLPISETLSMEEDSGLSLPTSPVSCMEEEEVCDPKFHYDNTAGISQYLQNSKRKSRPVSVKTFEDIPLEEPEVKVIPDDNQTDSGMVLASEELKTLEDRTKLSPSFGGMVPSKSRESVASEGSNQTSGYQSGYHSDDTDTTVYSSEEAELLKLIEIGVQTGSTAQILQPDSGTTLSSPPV
Sequence of Serine/threonine-protein kinase 10 (Homo sapiens) (O94804 whole entry, looked up): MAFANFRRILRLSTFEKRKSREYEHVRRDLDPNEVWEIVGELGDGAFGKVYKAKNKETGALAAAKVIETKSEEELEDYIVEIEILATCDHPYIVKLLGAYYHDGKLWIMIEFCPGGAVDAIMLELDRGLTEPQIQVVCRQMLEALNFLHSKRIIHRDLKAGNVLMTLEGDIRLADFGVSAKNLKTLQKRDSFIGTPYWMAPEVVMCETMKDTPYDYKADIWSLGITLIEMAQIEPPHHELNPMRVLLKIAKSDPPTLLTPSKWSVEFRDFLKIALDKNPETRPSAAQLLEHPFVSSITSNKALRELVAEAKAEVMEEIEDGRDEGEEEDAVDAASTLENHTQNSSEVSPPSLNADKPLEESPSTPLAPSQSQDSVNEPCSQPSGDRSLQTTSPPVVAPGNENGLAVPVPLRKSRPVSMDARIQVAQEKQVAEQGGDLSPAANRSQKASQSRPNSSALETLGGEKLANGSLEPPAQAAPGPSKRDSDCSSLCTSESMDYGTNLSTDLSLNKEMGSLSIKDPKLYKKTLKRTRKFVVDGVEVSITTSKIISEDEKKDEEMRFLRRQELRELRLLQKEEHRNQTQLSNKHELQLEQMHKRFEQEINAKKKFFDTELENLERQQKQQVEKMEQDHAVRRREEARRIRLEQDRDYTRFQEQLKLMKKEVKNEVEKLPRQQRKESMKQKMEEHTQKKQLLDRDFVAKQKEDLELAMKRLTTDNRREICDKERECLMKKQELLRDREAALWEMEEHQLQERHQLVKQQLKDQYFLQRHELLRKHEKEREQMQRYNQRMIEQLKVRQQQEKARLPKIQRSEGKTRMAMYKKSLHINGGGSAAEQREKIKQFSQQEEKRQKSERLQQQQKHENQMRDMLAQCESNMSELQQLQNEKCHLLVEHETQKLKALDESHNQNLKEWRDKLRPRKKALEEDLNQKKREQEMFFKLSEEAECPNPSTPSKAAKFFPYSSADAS

As for `Cn1cnc2cc3c(Nc4cccc(Br)c4)ncnc3cc21`, the residual activity in assay [1] is 9%; in assay [2], 49%; in assay [3], 19%; in assay [4], 105%; in [5] it was 57%; in assay [6], 101%. Besides, the residual activity in assay [7] turned out to be 99%; in [8], 31%; in [9], 10%; in assay [10] it was 42%; in [11], 24%; in assay [12], 41%. Moreover, the residual activity in assay [13] came out at 34%; in assay [14], 8%; in [15], 2%; in [16], 103%; in assay [17], 85%; in [18], 107%. The residual activity came to 95% in assay [19] and 108% in assay [20].
Regarding `COc1cc2ncnc(Nc3ccc(NC(=O)c4ccccc4)cc3)c2cc1OC`, the residual activity is 76% in [1]; 95% in [2]; 35% in assay [3]; 110% in [4]; 56% in [5]; 108% in assay [6]. The residual activity turned out to be 109% in assay [7]; 71% in assay [8]; 33% in assay [9]; 70% in [10]; 17% in assay [11]; 30% in [12]. Moreover, the residual activity in [13] came out at 9%; in assay [14], 32%; in assay [15] it was 6%; in assay [16], 88%; in assay [17], 83%; in [18] it was 103%. Also, the residual activity in [19] came out at 103%; in assay [20], 108%.
`Nc1n[nH]c2nnc(-c3c(-c4ccccc4)nn4ccccc34)cc12`: the residual activity turned out to be 0% in [1]; 86% in assay [2]; 59% in assay [3]; 82% in assay [4]; 85% in assay [5]; 91% in assay [6]. For the same molecule, the residual activity stood at 94% in [7]; 80% in assay [8]; 29% in assay [9]; 88% in assay [10]; 58% in [11]; 94% in [12]. Further, the residual activity came to 68% in [13]; 66% in [14]; 33% in assay [15]; 21% in assay [16]; 3% in assay [17]; 68% in [18]. Also, the residual activity was found to be 13% in assay [19] and 102% in assay [20].
On to `O=[N+]([O-])c1ccc(-c2nc(-c3ccc(F)cc3)c(-c3ccncc3)[nH]2)cc1`, for which the residual activity in assay [1] amounted to 21%; in assay [2], 85%; in [3], 93%; in [4] it was 96%; in assay [5] it was 90%; in assay [6], 98%. Also, the residual activity was 99% in [7]; 114% in assay [8]; 108% in assay [9]; 71% in [10]; 86% in assay [11]; 92% in assay [12]. Further, the residual activity in assay [13] came to 82%; in assay [14], 75%; in assay [15], 23%; in [16], 85%; in assay [17], 72%; in assay [18] it was 113%. Moreover, the residual activity was determined as 109% in assay [19] and 92% in assay [20].
As to `Nc1ccc2ncnc(NCCc3ccc(Oc4ccccc4)cc3)c2c1`, the residual activity stood at 80% in [1]; 79% in assay [2]; 53% in assay [3]; 106% in assay [4]; 80% in assay [5]; 105% in assay [6]. Besides, the residual activity came to 94% in [7]; 92% in [8]; 75% in assay [9]; 76% in assay [10]; 45% in assay [11]; 83% in assay [12]. Moreover, the residual activity was determined as 20% in assay [13]; 24% in [14]; 11% in assay [15]; 122% in assay [16]; 74% in assay [17]; 104% in assay [18]. For the same molecule, the results for the residual activity in assay [19] and in [20] were 86% and 70%, respectively.
Take `O=C1c2ccccc2-[n+]2ccc3c([nH]c4ccccc43)c21`: the residual activity worked out at 62% in [1]; 88% in [2]; 78% in [3]; 91% in [4]; 88% in assay [5]; 100% in [6]. Moreover, the residual activity in [7] was 97%; in [8], 94%; in assay [9], 90%; in [10], 85%; in assay [11] it was 69%; in assay [12], 81%. The residual activity in [13] stood at 74%; in [14], 88%; in assay [15] it was 65%; in assay [16] it was 85%; in assay [17], 94%; in [18], 107%. Further, the figures for the residual activity in assay [19] and in [20] were 108% and 81%, respectively.
For `CCOc1cc2ncnc(Nc3cccc(Br)c3)c2cc1OCC`, the residual activity amounted to 11% in assay [1]; 54% in assay [2]; 13% in [3]; 107% in assay [4]; 49% in assay [5]; 98% in assay [6]. For the same molecule, the residual activity in assay [7] came to 94%; in assay [8], 23%; in [9], 10%; in assay [10] it was 39%; in [11] it was 4%; in assay [12] it was 26%. Further, the residual activity in assay [13] is 8%; in [14], 3%; in assay [15], 1%; in assay [16], 90%; in assay [17], 55%; in [18], 106%. For the same molecule, the residual activity in assay [19] turned out to be 77%; in [20], 73%.
As for `CC(C)n1cnc2/c(=N/c3cccc(Cl)c3)nc(NCCO)[nH]c21`, the residual activity in [1] came out at 60%; in [2], 85%; in assay [3] it was 53%; in assay [4], 96%; in assay [5], 80%; in assay [6] it was 96%. Moreover, the residual activity in [7] came out at 81%; in assay [8] it was 89%; in assay [9] it was 47%; in [10] it was 48%; in assay [11] it was 37%; in assay [12], 86%. Besides, the residual activity in assay [13] is 40%; in assay [14] it was 20%; in assay [15] it was 2%; in [16], 92%; in assay [17], 77%; in [18] it was 117%. Moreover, the values for the residual activity in assay [19] and in assay [20] were 78% and 91%, respectively.
For the molecule `O=C1NC(=O)/C(=C\c2ccc3nccnc3c2)S1`, the residual activity in assay [1] was found to be 104%; in assay [2] it was 87%; in [3], 63%; in assay [4], 91%; in [5], 81%; in assay [6], 90%. Moreover, the residual activity in assay [7] worked out at 78%; in assay [8] it was 71%; in [9] it was 35%; in assay [10], 108%; in [11], 84%; in assay [12], 81%. Besides, the residual activity in assay [13] was 61%; in assay [14] it was 99%; in [15] it was 89%; in assay [16] it was 82%; in assay [17], 77%; in assay [18] it was 98%. Besides, the values for the residual activity in [19] and in assay [20] were 96% and 87%, respectively.
For `c1ccc(-c2n[nH]cc2-c2ccnc3ccccc23)nc1`, the residual activity came out at 52% in assay [1]; 57% in assay [2]; 23% in assay [3]; 90% in [4]; 74% in [5]; 96% in [6]. Also, the residual activity in [7] came to 94%; in [8], 90%; in [9], 93%; in [10] it was 123%; in assay [11] it was 71%; in assay [12] it was 91%. Also, the residual activity worked out at 66% in assay [13]; 90% in assay [14]; 24% in assay [15]; 88% in assay [16]; 83% in assay [17]; 96% in assay [18]. Also, the residual activity worked out at 109% in [19] and 101% in assay [20].
On to `NC(=O)c1ccc2[nH]c(-c3ccc(Oc4ccc(Cl)cc4)cc3)nc2c1`, for which the residual activity was 98% in [1]; 84% in assay [2]; 43% in assay [3]; 93% in assay [4]; 55% in [5]; 103% in [6]. In addition, the residual activity was determined as 94% in [7]; 83% in [8]; 58% in assay [9]; 83% in [10]; 72% in assay [11]; 105% in assay [12]. In addition, the residual activity in assay [13] turned out to be 102%; in [14], 91%; in [15], 88%; in [16] it was 99%; in [17], 99%; in assay [18] it was 102%. The residual activity in assay [19] was determined as 99%; in assay [20], 103%.
Consider `COc1cccc(-c2cc(=O)c3ccccc3o2)c1N`, for which the residual activity in [1] turned out to be 95%; in assay [2] it was 101%; in assay [3], 102%; in assay [4] it was 93%; in assay [5] it was 93%; in [6], 103%. Moreover, the residual activity in assay [7] turned out to be 100%; in assay [8], 114%; in [9], 105%; in [10], 85%; in assay [11] it was 85%; in assay [12], 103%. Also, the residual activity in [13] was determined as 93%; in assay [14], 93%; in [15], 80%; in assay [16] it was 106%; in assay [17] it was 90%; in assay [18], 114%. Besides, the residual activity is 96% in assay [19] and 99% in assay [20].
`Oc1n[nH]c2nnc(-c3c(-c4ccccc4)nn4ccccc34)cc12`: the residual activity in assay [1] stood at 43%; in [2] it was 93%; in assay [3] it was 89%; in assay [4], 77%; in [5] it was 87%; in assay [6], 91%. For the same molecule, the residual activity in [7] came out at 96%; in assay [8] it was 100%; in assay [9] it was 79%; in [10] it was 88%; in [11], 82%; in assay [12] it was 90%. Moreover, the residual activity in assay [13] is 71%; in [14] it was 71%; in assay [15], 68%; in assay [16], 92%; in [17], 93%; in [18] it was 101%. The residual activity in [19] was 105%; in assay [20], 82%.
